Test systems include SR leukemia; RPMI-8226 leukemia; OVCAR-8 ovarian; OVCAR-5 ovarian; OVCAR-4 ovarian; SK-OV-3 ovarian; IGROV1 ovarian; OVCAR-3 ovarian; HS 578T breast; T-47D breast; BT-549 breast; MDA-MB-435 melanoma; SW-620 colon; MCF7 breast; HCT-116 colon; HCC-2998 colon; KM12 colon; NCI/ADR-RES ovarian.
Assay in all cases: NCI-60 one-dose screen, 48 h (100 = growth as untreated, 0 = no growth, -100 = all killed)
Holding throughout (settings): 10 µM unless noted

Values joined by “and” are separate entries in the source; they are usually repeats but may differ in a detail not shown here. Equal values may be shown once. Compounds without any hit were thinned out: in the full panel of roughly 83,000, 20% have a hit.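 Growth was measured after 48 h exposure to one concentration of compound in 96-well plates. Values under 10 count as active.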 Values without a mark were called inactive. Active and inactive are the calls of the source.

On to `Nc1ccc(/C=N/Nc2ccnc3c(N)cccc23)c2cccnc12`, for which the growth in the test on SR leukemia was -28.2% (active); in the test on RPMI-8226 leukemia it was -30.3% (active); in the test with OVCAR-8 ovarian, -30% (active); in the test with OVCAR-5 ovarian, 13.9%; in the test on OVCAR-4 ovarian it was -51.4% (active); in the test on SK-OV-3 ovarian, 97.2%. In addition, the growth with IGROV1 ovarian was 88.4%; in the test on OVCAR-3 ovarian, -85.5% (active); with HS 578T breast, -17% (active); in the test with T-47D breast, -39.5% (active); in the test on BT-549 breast it was -37.2% (active); in the test with MDA-MB-435 melanoma, -84.1% (active). In addition, the growth in the test with SW-620 colon was -28.3% (active); with MCF7 breast, -47.1% (active); with HCT-116 colon it was -93.1% (active); in the test with HCC-2998 colon, 41.5%; in the test on KM12 colon, 0.438% (active).
`OB(O)c1ccsc1-c1nc2ccc3[nH]ncc3c2c2c1CCCC2`: the growth with SR leukemia is 14.1%; in the test with RPMI-8226 leukemia it was 60.3%; with OVCAR-8 ovarian, 66.2%; in the test on OVCAR-5 ovarian, 92.1%; in the test on OVCAR-4 ovarian, 72.3%; in the test on SK-OV-3 ovarian it was 15.3%. For the same molecule, the growth with IGROV1 ovarian is 32.6%; in the test on OVCAR-3 ovarian, 85.2%; in the test with HS 578T breast, 32.9%; in the test on NCI/ADR-RES ovarian, 75.6%; in the test on BT-549 breast, 47.1%; with SW-620 colon, 22.7%. For the same molecule, the growth was 49.3% in the test with MCF7 breast, 26.4% in the test with HCT-116 colon, 66% in the test with HCC-2998 colon and 38.1% in the test with KM12 colon.
With `COc1cc(N=Nc2ccc(O)c3ncccc23)c2ncccc2c1`, the growth was 7.54% (active) with SR leukemia; 31.7% in the test on RPMI-8226 leukemia; 17.1% in the test with OVCAR-8 ovarian; 59.8% in the test with OVCAR-5 ovarian; 17.4% with OVCAR-4 ovarian; 43.3% with SK-OV-3 ovarian. For the same molecule, the growth was 27.4% with IGROV1 ovarian; 30.3% in the test with OVCAR-3 ovarian; 33.9% with HS 578T breast; 20.2% in the test on T-47D breast; 39% with BT-549 breast; 42.4% in the test with MDA-MB-435 melanoma. Further, the growth in the test on SW-620 colon was 30.5%; in the test with MCF7 breast, 27.5%; in the test with HCT-116 colon it was 19.4%; with HCC-2998 colon, 36.3%; in the test on KM12 colon, 28.1%.
For the molecule `O=C(Nc1ccc2ncsc2c1)c1csc(Nc2ccc3[nH]ncc3c2)n1`, the growth in the test on SR leukemia was 29.1%; with RPMI-8226 leukemia, 13.6%; in the test on OVCAR-8 ovarian, 45.7%; in the test with OVCAR-5 ovarian, 78.6%; with OVCAR-4 ovarian it was 74.8%; in the test with SK-OV-3 ovarian it was 52.9%. Moreover, the growth in the test on IGROV1 ovarian is 59.1%; with OVCAR-3 ovarian, 8.38% (active); in the test with HS 578T breast, 37.7%; with T-47D breast it was 36.4%; in the test on BT-549 breast it was 73.4%; in the test with MDA-MB-435 melanoma, -27.1% (active). The growth in the test with SW-620 colon is 20.9%; in the test on MCF7 breast it was 21.6%; in the test with HCT-116 colon it was 47.5%; in the test on HCC-2998 colon, 72.5%; with KM12 colon, 30.9%.
As for `Cc1nonc1-c1ccc2c(c1)OCO2`, the growth in the test on SR leukemia is 104%; with RPMI-8226 leukemia it was 94.1% and 91.7%; in the test with OVCAR-8 ovarian, 98.2% and 96.7%; with OVCAR-5 ovarian it was 111% and 121%; with OVCAR-4 ovarian it was 108% and 97.2%; with SK-OV-3 ovarian, 97.3% and 107%. Besides, the growth with IGROV1 ovarian was 108% and 116%; in the test with OVCAR-3 ovarian it was 101% and 105%; in the test on HS 578T breast, 107% and 145%; with NCI/ADR-RES ovarian it was 97.7%; with BT-549 breast, 111% and 115%; with MDA-MB-435 melanoma it was 89.9% and 109%. The growth was 105% and 107% in the test on SW-620 colon; 99.6% and 98.3% in the test on MCF7 breast; 112% and 98.5% in the test with HCT-116 colon; 100% and 107% in the test with HCC-2998 colon; 95.4% and 116% in the test with KM12 colon.
In the case of `COc1ccc(Nc2ncnc3ccc(-c4cncc(NS(C)(=O)=O)c4)cc23)cc1Cl`, the growth with SR leukemia is 11.2%; with RPMI-8226 leukemia, 24.9%; in the test with OVCAR-8 ovarian, 46.2%; in the test on OVCAR-5 ovarian, 45.1%; in the test on OVCAR-4 ovarian, 57.5%; with SK-OV-3 ovarian, 21.6%. For the same molecule, the growth is 3.39% (active) with IGROV1 ovarian; 15.2% in the test with OVCAR-3 ovarian; -3.14% (active) with HS 578T breast; 86% in the test on NCI/ADR-RES ovarian; 24.5% in the test with BT-549 breast; 37.7% in the test with SW-620 colon. For the same molecule, the growth in the test on MCF7 breast is 15%; with HCT-116 colon, 19.1%; with HCC-2998 colon, 49.3%; in the test on KM12 colon, 61%.
For the molecule `CCCCCCCCN(CCCCCCCC)CC(O)c1cc(Cl)ccc1OC` (centres undefined), the growth in the test on SR leukemia is 14.5%; with RPMI-8226 leukemia, 41.5%; in the test with OVCAR-8 ovarian, 87.9%; in the test with OVCAR-5 ovarian, 72.6%; in the test with OVCAR-4 ovarian it was 66.9%; with SK-OV-3 ovarian, 78.1%. Further, the growth was 84.9% in the test on IGROV1 ovarian; 91.9% in the test with OVCAR-3 ovarian; 69.1% with HS 578T breast; 82.6% in the test with NCI/ADR-RES ovarian; 102% in the test with BT-549 breast; 83.6% with MDA-MB-435 melanoma. Also, the growth is 67.2% with SW-620 colon; 54.7% in the test with MCF7 breast; 35.7% in the test with HCT-116 colon; 51.7% with HCC-2998 colon; 61.8% in the test with KM12 colon.
On to `O=C(c1cccc(Br)c1)N1CCN(c2ccnc3cc(Cl)ccc23)CC1`, for which the growth in the test on SR leukemia is 118%; in the test on RPMI-8226 leukemia, 70.7%; with OVCAR-8 ovarian, 80.2%; in the test with OVCAR-5 ovarian, 90%; in the test with OVCAR-4 ovarian, 54.9%; in the test on SK-OV-3 ovarian it was 98.3%. Besides, the growth was 90.6% with IGROV1 ovarian; 86.9% in the test on OVCAR-3 ovarian; 112% with HS 578T breast; 44.4% in the test with T-47D breast; 112% in the test on BT-549 breast; 90.2% with MDA-MB-435 melanoma. The growth in the test with SW-620 colon is 101%; with MCF7 breast, 88.7%; in the test with HCT-116 colon, 84.5%; in the test on HCC-2998 colon, 109%; in the test with KM12 colon it was 96.4%.

Source of the values: PubChem BioAssay (NCI).
